Screening data as filed in PubChem.
Hits are enriched below; roughly 1.3% of the tested compounds scored in any of these assays.
SARS PLpro yeast-1: SARS-CoV PLP inhibition in yeast; Potency, µM (titrated, usually from 32.9 µM), for inactives: at the highest dose activity, positive = growth rescue, most hits filed as activators; S. cerevisiae expressing SARS-CoV PLpro, growth rescue; 0.19% of 330,000 active; calls by dose curve; note: potency is the fitted concentration of half-maximal effect; 0% is about no effect; nearly all actives have a fitted effect of over 55% in size
Vaccinia mCherry: vaccinia inhibition (mCherry reporter). Potency, µM (highest dose often 36.5 µM), without a hit: top-dose activity change, negative = inhibition, actives largely listed as inhibitors. Vaccinia virus mCherry reporter infection, fluorescence. AID 720579. 0.63% of 310,000 active; calls by dose curve; tested in A549 cells; note: potency is the fitted concentration of half-maximal effect; % is set by controls: 0 for no effect and ±100 for the full control effect; nearly all actives have a fitted effect of over 35% in size
AmpC inh detg: blocks E. coli AmpC beta-lactamase in detergent assay; P00811; AmpC hydrolysis of nitrocefin, absorbance 480 nm, 0.01% Triton; Potency, µM (top dose mostly 114 µM), for the others: at the highest dose activity change, negative = inhibition, actives largely listed as inhibitors; 0.041% of 370,000 active;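 note: potency is the fitted concentration of half-maximal effect; 0% = no-compound wells and -100% = no-enzyme wells; nearly all actives have a fitted effect of over 25% in size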
Target sequence (P00811 whole entry, looked up): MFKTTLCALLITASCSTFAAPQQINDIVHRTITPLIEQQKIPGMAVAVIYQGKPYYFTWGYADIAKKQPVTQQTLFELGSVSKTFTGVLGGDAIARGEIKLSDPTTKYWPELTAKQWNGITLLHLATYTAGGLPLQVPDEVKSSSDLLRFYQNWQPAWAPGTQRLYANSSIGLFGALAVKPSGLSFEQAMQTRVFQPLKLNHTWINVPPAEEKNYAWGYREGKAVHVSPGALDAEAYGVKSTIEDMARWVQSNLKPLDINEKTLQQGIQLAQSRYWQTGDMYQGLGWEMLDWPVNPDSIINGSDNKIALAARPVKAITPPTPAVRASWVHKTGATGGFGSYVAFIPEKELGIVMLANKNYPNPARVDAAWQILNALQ
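AmpC (5.3 nM in the dispensed reagent) in 20 mM phosphate pH 7.0 with 0.01% (detergent screen) or 0.0001% Triton X-100 was preincubated with compounds for 15 min at room temperature. Nitrocefin was then added from an 800 uM solution, and hydrolysis was followed at 480 nm.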
AMA1 RON2 block: inhibitors of Plasmodium falciparum AMA1-RON2 interaction; AlphaScreen AMA1-biotinylated RON2 peptide binding; Potency, µM (highest dose often 58.2 µM), for inactives: at the highest dose activity change, negative = inhibition, most hits filed as inhibitors; 0.2% of 360,000 active; AID 720542;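 note: potency is the fitted concentration of half-maximal effect; 0% = vehicle wells and -100% = peptide control; nearly all actives have a fitted effect of over 45% in size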
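AMA1 (3D7) with his tag at 25 nM final met compounds first, then biotinylated RON2 peptide at 25 nM; detection used donor plus acceptor beads, 10 µg/mL apiece, read by AlphaScreen after 30 min at room temperature.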
Vaccinia Venus: inhibitors of vaccinia virus (Venus reporter); Vaccinia virus Venus reporter expression, fluorescence; Potency, µM (titrated, usually from 36.5 µM), without a hit: top-dose activity change, negative = inhibition, usual class: inhibitors; 0.46% of 330,000 active; calls by dose curve; tested in A549 cells; note: potency is the fitted concentration of half-maximal effect; % is set by controls: 0 for no effect and ±100 for the full control effect; nearly all actives have a fitted effect of over 30% in size
AmpC inh no detg: AmpC beta-lactamase inhibition without detergent; AID 485341; AmpC nitrocefin hydrolysis, absorbance 480 nm, 0.0001% Triton; P00811; 0.52% of 330,000 active; Potency, µM (titrated, usually from 57.1 µM), for the others: at the highest dose activity change, negative = inhibition, usual class: inhibitors;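 note: potency is the fitted concentration of half-maximal effect; plate controls were no compound for no effect and no enzyme for full effect; nearly all actives have a fitted effect of over 20% in size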
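20 mM phosphate pH 7.0 + 0.01% (detergent screen) or 0.0001% Triton X-100; 5.3 nM AmpC reagent; cpd preinc 15 min RT; nitrocefin (800 uM stock) to start; A480 q20 s × 4 min; Activity was normalised to no-enzyme and no-compound control wells.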
SARS PLpro yeast-2: Validates SARS-CoV PLpro inhibitor hits in yeast | yeast expressing SARS-CoV PLpro, growth phenotype rescue | shares compounds with SARS PLpro yeast-1 | 19% of 1,000 active | calls only; call rule not given here
Starred values were filed as active, the others as inactive; [ ] = remark or other dose. Unless noted, calls come from the whole dose curve; as a rule, active = well fitted curve in the direction sought with a large enough effect; inconclusive = small, poorly fitted or top-dose-only effect, or another doubt; inactive = no such curve, though single readings can be large; an effect the other way counts as inactive or inconclusive.

What do the screens show for `CNCCCN1c2ccccc2CCc2ccccc21`?
SARS PLpro yeast-1: 18µM*; Vaccinia mCherry: -10%; AmpC inh detg: inconclusive; AMA1 RON2 block: -5%; Vaccinia Venus: -23%; AmpC inh no detg: 1%; SARS PLpro yeast-2: inactive

What do the screens show for `Cc1ccc(SCCC(=O)Nc2c(C)n(C)n(-c3ccccc3)c2=O)cc1`?
SARS PLpro yeast-1: inconclusive; Vaccinia mCherry: inactive; AmpC inh detg: -2%; AMA1 RON2 block: 8%; Vaccinia Venus: -13%; AmpC inh no detg: -3%; SARS PLpro yeast-2: inactive

What do the screens show for `Cc1cc(C(=O)Nc2ccccc2-c2nc(CNC(=O)C3COc4ccccc4O3)c(C)o2)c(C)o1` (stereo not given)?
Vaccinia mCherry: -1%; Vaccinia Venus: 17%

Results for Cc1c(NC(=O)CSc2ccc(Cl)cc2)cccc1-c1nc2ncccc2o1 ?
SARS PLpro yeast-1: inconclusive; Vaccinia mCherry: -26%; AmpC inh detg: -2%; AMA1 RON2 block: 0%; Vaccinia Venus: -23%; AmpC inh no detg: 17%; SARS PLpro yeast-2: inconclusive

How did COc1ccc(CN2CCOc3ccc(CN4CCC(Oc5cccnc5)CC4)cc3C2)cc1C do in these assays?
Vaccinia mCherry: -26%; Vaccinia Venus: -10%

How did O=C(NCCCO)/C(=C/c1ccc(-c2cccc([N+](=O)[O-])c2)o1)NC(=O)c1ccccc1 do in these assays?
SARS PLpro yeast-1: 1%; Vaccinia mCherry: 10%; AmpC inh detg: -3%; AMA1 RON2 block: 6%; Vaccinia Venus: 1%; AmpC inh no detg: 50%

How did Nc1nonc1C(=O)N/N=C/c1cc(Br)ccc1O do in these assays?
SARS PLpro yeast-1: inconclusive; Vaccinia mCherry: inconclusive; AmpC inh detg: -3%; AMA1 RON2 block: -9%; Vaccinia Venus: inconclusive; AmpC inh no detg: -26%; SARS PLpro yeast-2: active

How did CC(=O)c1ccc(C(=O)N2CCc3c(cnc(C)c3CNC(=O)c3ccc4c(c3)OCO4)C2)s1 do in these assays?
Vaccinia mCherry: -3%; Vaccinia Venus: -6%

Results for O=[N+]([O-])c1ccccc1/C=N/N1CCN(c2ccncc2S(=O)(=O)N2CCCCC2)CC1 ?
SARS PLpro yeast-1: -58%; Vaccinia mCherry: -21%; AmpC inh detg: -6%; AMA1 RON2 block: -3%[11.6 µM]; Vaccinia Venus: -24%; AmpC inh no detg: 66%

How did CCN(CC)S(=O)(=O)c1cccc(NC(=O)/C=C/c2ccc([N+](=O)[O-])cc2)c1 do in these assays?
SARS PLpro yeast-1: 11%; Vaccinia mCherry: -10%; AmpC inh detg: inconclusive; AMA1 RON2 block: -1%; Vaccinia Venus: 0%; AmpC inh no detg: -33%

Results for Cc1cccc2cc(COC(=O)c3cccs3)c(=O)[nH]c12 ?
SARS PLpro yeast-1: 3.2µM*; Vaccinia mCherry: -20%; AmpC inh detg: -4%; AMA1 RON2 block: 0%; Vaccinia Venus: -13%; AmpC inh no detg: -7%; SARS PLpro yeast-2: inactive

What do the screens show for `COCc1c(C(=O)NC2CCCCCC2)cnn1-c1nccc(-c2cc(C)sc2C)n1`?
Vaccinia mCherry: -12%; Vaccinia Venus: -6%

What do the screens show for `O=Cc1c(Sc2ccccc2)nc2ccccn2c1=O`?
SARS PLpro yeast-1: inconclusive; Vaccinia mCherry: inconclusive; AmpC inh detg: 0%; AMA1 RON2 block: 2%; Vaccinia Venus: -23%; AmpC inh no detg: -9%; SARS PLpro yeast-2: inactive

What do the screens show for `CC1CCc2nn(CC(=O)NCCCN3CCCC3=O)cc2C1` (stereo not given)?
SARS PLpro yeast-1: 12%; Vaccinia mCherry: 1%; AmpC inh detg: -6%; AMA1 RON2 block: -12%; Vaccinia Venus: 5%; AmpC inh no detg: -10%

How did CC(=O)Nc1cccc(C(=O)OCc2ccc(C(=O)Oc3ccc(Cl)cc3)cc2)c1 do in these assays?
SARS PLpro yeast-1: inconclusive; AmpC inh detg: 2%; AMA1 RON2 block: -4%; AmpC inh no detg: 2%; SARS PLpro yeast-2: inactive

How did CC1CCCN(c2nc3c(c(=O)[nH]c(=O)n3C)n2CCCc2ccccc2)C1 (stereo not given) do in these assays?
SARS PLpro yeast-1: inconclusive; Vaccinia mCherry: inconclusive; AmpC inh detg: inconclusive; AMA1 RON2 block: -4%; Vaccinia Venus: -8%; AmpC inh no detg: -6%; SARS PLpro yeast-2: inactive

What do the screens show for `COc1cc(/C=C/C(=O)O)ccc1OS(=O)(=O)c1cc(Br)ccc1C`?
SARS PLpro yeast-1: 10µM*; AmpC inh detg: -6%; AMA1 RON2 block: 0%; AmpC inh no detg: -28%; SARS PLpro yeast-2: inactive

Results for C=CCn1c(SCC(=O)Nc2cc(C)on2)nc2c([nH]c3ccccc32)c1=O ?
SARS PLpro yeast-1: inconclusive; Vaccinia mCherry: -23%; AmpC inh detg: 1%; AMA1 RON2 block: -15%; Vaccinia Venus: -26%; AmpC inh no detg: -15%; SARS PLpro yeast-2: inactive

Results for CCOC(=O)N1CCN(Cc2ccc3c(c2)CN(C(=O)c2ccc(C#CC(C)(C)O)o2)CCO3)CC1 ?
Vaccinia mCherry: -27%; Vaccinia Venus: -19%

Results for Cc1nc(C)n(CC(=O)NCC2Cc3cc(-c4ccsc4)cc(Cl)c3O2)n1 (stereo not given) ?
Vaccinia mCherry: -7%; Vaccinia Venus: -5%

How did O=C(N/N=C/c1c(O)n(CCc2ccccc2)c(=O)[nH]c1=O)c1ccccc1O do in these assays?
SARS PLpro yeast-1: 2.2µM*; AmpC inh detg: 1%; AMA1 RON2 block: 65%; AmpC inh no detg: -57%; SARS PLpro yeast-2: inconclusive

Results for COc1ccc(NC(=O)C2CCCN2S(=O)(=O)c2ccc(C)cc2)cc1 (stereo not given) ?
SARS PLpro yeast-1: -2%; AmpC inh detg: 1%; AMA1 RON2 block: -10%; AmpC inh no detg: -13%

How did COc1cccc(-c2nnc3n(Cc4ccc(C)cc4)c(=O)c4ccccc4n23)c1O do in these assays?
Vaccinia mCherry: -17%; AmpC inh detg: 20%; Vaccinia Venus: -4%

What do the screens show for `Cn1c(=O)c2c(SCC(=O)NCc3ccco3)nc(CC(C)(C)C)nc2n(C)c1=O`?
SARS PLpro yeast-1: 2%; Vaccinia mCherry: inactive; AmpC inh detg: inconclusive; AMA1 RON2 block: -8%; Vaccinia Venus: -21%; AmpC inh no detg: 23%
